Luc counter: counter-screen: inhibitors of Kinase-Glo firefly luciferase; Kinase-Glo luciferase, ATP luminescence, 8 min; Potency, µM (doses to about 38.3 µM), for the others: at the highest dose activity change, negative = inhibition, most hits filed as inhibitors; hit rate 0.28% among 200,000; further: on the % scale 0 is the no-effect control and ±100 the full control effect; nearly all actives have a fitted effect of over 60% in size
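Luminescence was the read-out, taken after 8-minute incubation at ambient temperature. Luciferase turned over luciferin with 10 uM ATP in imidazole pH 7.2 buffer containing KCl, MgCl2, Tween 20 and BSA.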
SMN2 splice up: SMN2 splice variant enhancement | Potency, µM (series often up to 46.1 µM), without a hit: at the top dose activity change, positive = activation, hits mostly activators | HEK293 SMN2-luciferase splicing reporter, luminescence, 30-36 h | hit rate 2.8% among 210,000; further: % of control where 0% means no effect; nearly all actives have a fitted effect of over 55% in size
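HEK293 cells carry an SMN2 minigene-luciferase reporter in which exon 7 inclusion puts luciferase in frame. Cells were seeded at 2000 cells/well, attached for 10-12 hours, then exposed to compounds for 30-36 hours at 37C before ONE-Glo luminescence.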
Rab9 promoter act: Rab9 promoter activation; Potency, µM (titrated, usually from 9.22 µM), without a hit: top-dose activation, negative = inhibition, hits mostly activators; hit rate 2.8% among 320,000; AID 485297; Huh7 Rab9 promoter-luciferase reporter, luminescence, 24 h; further: % of control where 0% means no effect; nearly all actives have a fitted effect of over 60% in size
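Steps: seed 1500 Huh7 Rab9-luc cells per well, rest 2 h at 37 °C; add compound in DMSO; incubate 24 h; add luciferase reagent, 10 min ambient; read luminescence.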
NPC1 prom act: NPC1 promoter activation; hit rate 2.4% among 320,000; AID 485313; Potency, µM (titrated, usually from 9.22 µM), inactives show at the highest dose activation, hits mostly activators; Huh7 NPC1 promoter luciferase reporter, 24 h; further: % of control where 0% means no effect; nearly all actives have a fitted effect of over 60% in size
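In 1536-well qHTS, Huh7 cells harboring an NPC1 promoter–luciferase construct received compound for 24 h; activation was quantified by luminescence following luciferase reagent addition.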
FLuc modulator: firefly luciferase modulation, counter-screen for miR-21 project. purified FLuc, Km substrates, luminescence inhibition. AID 588342. hit rate 6.9% among 360,000. Potency, µM (series often up to 57.5 µM), inactives show top-dose activity change, negative = inhibition, usual class: inhibitors;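 further: plate controls were vehicle for no effect and reference inhibitor for full effect; nearly all actives have a fitted effect of over 55% in size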
Target sequence (P08659 whole entry, looked up): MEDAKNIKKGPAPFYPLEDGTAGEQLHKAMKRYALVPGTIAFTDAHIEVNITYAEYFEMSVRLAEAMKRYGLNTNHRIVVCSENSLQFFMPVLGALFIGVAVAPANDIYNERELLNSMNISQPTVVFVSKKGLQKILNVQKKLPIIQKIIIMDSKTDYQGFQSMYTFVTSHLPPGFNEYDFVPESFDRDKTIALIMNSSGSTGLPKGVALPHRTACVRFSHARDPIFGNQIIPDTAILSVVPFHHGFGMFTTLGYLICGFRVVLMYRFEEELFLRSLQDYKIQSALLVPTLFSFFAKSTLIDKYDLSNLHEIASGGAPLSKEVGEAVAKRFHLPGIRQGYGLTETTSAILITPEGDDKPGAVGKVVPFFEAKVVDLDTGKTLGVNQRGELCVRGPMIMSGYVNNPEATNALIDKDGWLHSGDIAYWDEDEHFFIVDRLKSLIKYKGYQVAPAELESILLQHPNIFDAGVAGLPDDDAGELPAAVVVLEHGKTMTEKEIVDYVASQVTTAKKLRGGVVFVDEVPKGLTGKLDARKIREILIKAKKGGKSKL
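Biochemical qHTS of compounds, final roughly 60 µM downward over six points, against 10 nM purified firefly luciferase using Km concentrations of substrates (10 uM D-luciferin, 10 uM ATP) in Tris acetate pH 7.5 buffer; luminescence output.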
ELG1 genotox: genotoxicity induction in ELG1-luciferase HEK293T cells; HEK293T ELG1-luciferase reporter, luminescence, 16 h; Potency, µM (titrated, usually from 46 µM), inactives show at the highest dose activity change, positive = activation, hits mostly activators; AID 504466; hit rate 1.3% among 330,000; further: % of control where 0% means no effect; nearly all actives have a fitted effect of over 60% in size
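Quantitative HTS format in 1536-well plates. HEK293T ELG1-luciferase reporter cells receive test compound and are incubated 16 hr at 37 °C, 5% CO2; ONE-Glo added, 30 min room temperature, then luminescence read.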
An asterisk follows results filed as active; u = inconclusive; x = not tested or not shown; ! = not confirmed by another sample; [ ] = another dose, or the depositor's remark. An excerpt weighted towards active compounds, which were near 7.5% of everything screened. The call rests on the fitted dose curve; in most records, active means well fitted curve in the direction sought with a large enough effect; inconclusive means small, poorly fitted or top-dose-only effect, or another doubt; inactive means no such curve, though single readings can be large; an effect the other way counts as inactive or inconclusive. Potency means the concentration at half of the fitted maximal effect.

SMILES	Luc counter	SMN2 splice up	Rab9 promoter act	NPC1 prom act	FLuc modulator	ELG1 genotox
CCC(=O)Nc1cccc(NC(=S)NC(=O)c2ccc(Cl)cc2Cl)c1	-3%	27%	u	u	u	9%
O=C(NCCc1cccs1)C1CC(c2ccc([N+](=O)[O-])cc2)=NO1 (stereo unspecified)	-2%	u	2.5µM*	3.5µM*	13µM*	u
O=C(NNC(=O)c1ccccc1OCc1ccccc1Cl)c1csc(N2CCOCC2)n1	x	x	2%	0%	u	u
N#Cc1ccc(OCC(=O)Nc2cccc(S(=O)(=O)NC3=NCCCCC3)c2)cc1	x	x	-1%	-2%	u	-1%
CC(C)c1c(C(=O)N/N=C/c2cccs2)nnn1-c1nonc1N	x	x	3%	8%	17µM*	0%
Cc1ccc(C)c(C(=O)COc2ncnc3ccccc23)c1	-1%	14%	18%	8%	u	2%
CC(=O)Nc1ccc(-c2csc(NC(C)c3ccccc3)n2)cc1 (stereo unspecified)	-5%	22%	-10%	3%	u	-2%
COc1ccccc1OC(=O)c1cc2ccccc2oc1=O	x	x	-2%	-2%	-18%	7%
Cc1ccc(Nc2nc(/N=C/N(C)C)n[nH]2)cc1C	-2%	u	u	u	24µM*	6%
O=S(=O)(O)c1ccc2c(N=Nc3cccc4ccccc34)c(O)c(S(=O)(=O)O)cc2c1	-17%[7.66 µM]	-28%[9.22 µM]	x	x	x	x
CCOc1ccc(NS(=O)(=O)c2ccc3[nH]cc(C(=O)NCCOC)c(=O)c3c2)cc1	4%	13µM*!	2µM*	2.5µM*	11µM*!	u
CCOC(=O)CSc1nc2nc(C)cc(C)n2n1	2%	8%	2%	-5%	0%	-5%
Cc1ccc(CSc2nc3cccnc3n2Cc2nc(-c3ccccc3F)oc2C)cc1	x	x	x	x	5.4µM*	x
Cc1cc(NC(=O)c2ccc3c(c2)C(=O)N(C(C)(C)C)C3=O)no1	x	x	u	17%	-3%	u
CC(=O)Nc1ccccc1C(=O)C(=O)Nc1ccc(C)c(C)c1	2%	18µM*	0.89µM*	2µM*	u	u
Cc1cc(-c2ccc(N=Nc3c(S(=O)(=O)O)cc4cc(S(=O)(=O)O)cc(N)c4c3O)c(C)c2)ccc1N=Nc1c(S(=O)(=O)O)cc2cc(S(=O)(=O)O)cc(N)c2c1O	x	x	-12%	-13%	21µM*	-44%
CC(=O)c1c(C)[nH]c(C(=O)Nc2ccc(C)cn2)c1C	-14%	0.79µM*	0.25µM*	0.71µM*	0.43µM*	u
CCN(CC)S(=O)(=O)c1ccc(C(=O)OCC(=O)Nc2ccc(-c3nc4ccc(C)cc4s3)cc2)cc1	-3%	1µM*	0.45µM*	0.4µM*	2.7µM*	1.6µM*
Cc1ccc2c(CN3CCN(S(=O)(=O)c4ccccc4C(F)(F)F)CC3)cc(=O)oc2c1C	x	x	-4%	-7%	x	-6%
Cc1nn(-c2cccc(C(F)(F)F)c2)c(Cl)c1/C=N/Nc1cccc(C(=O)O)c1	2%	0.4µM*	0.1µM*	0.11µM*	1.5µM*	0.41µM*
COc1ccc(OC)c(NS(=O)(=O)c2cc3c4c(c2)CCN4C(=O)CC3)c1	x	x	-1%	-1%	1%	1%
O=C(N/N=C/c1ccc2cccc(OCc3ccccc3)c2n1)c1ccc(Br)cc1	-1%	-12%	-7%	-2%	2.7µM*	0%
O=C(Nc1nccs1)c1c(O)c2c([nH]c1=O)CCCC2	x	x	2.2µM*	u	u	8%
COc1cccc(C(=O)Nc2ccc3c(c2)C(=O)c2ccccc2C3=O)c1	-5%	-15%[1.84 µM]	u	3.2µM*	u	u
Cc1ccc(C)c(SCC(=O)NCC(c2ccco2)N2CCCCC2)c1 (stereo unspecified)	x	x	5%	-2%	2%	18%
SMILES	Luc counter	SMN2 splice up	Rab9 promoter act	NPC1 prom act	FLuc modulator	ELG1 genotox
COc1ccc(-c2csc(NC(=O)c3ccccc3C(=O)O)n2)cc1	-2%	-51%	-2%	-4%	15µM*	0%
COc1ccc(CNC(=O)c2ccc3c(c2)nc2n3CCC(C)C2)c(OC)c1 (stereo unspecified)	x	x	x	x	-16%	x
CN(C)c1ccc(/C=C/c2cccc[n+]2[O-])cc1	x	x	2.5µM*	u	19µM*	u
NC(=O)C[C@H](NC(=O)c1ccc(Cl)cc1)C(=O)OCc1ccccc1	x	x	x	x	x	-1%
O=c1c2ccccc2nc2sc(Nc3cccc4ccccc34)nn12	x	x	x	x	2%	x
COC(=O)c1ccc(NC(=O)C2CCN(S(=O)(=O)c3ccc4c(c3)CCCN4C(C)=O)CC2)cc1	x	x	x	x	-8%	x
COc1ccc(-c2cc(-c3ccc(OC)cc3)[nH]n2)cc1	14%	10%	u	2.8µM*	8.5µM*	u
O=C(CCC(=O)N1CC2CCCN2c2ccccc21)NCc1ccccc1F (stereo unspecified)	x	x	x	x	4%	x
COc1ccccc1N1CCN(C(=O)Cn2ncc3c2-c2cc(C)ccc2OC3)CC1	x	-5%	x	x	0%	x
Cc1ccc(/C(N)=N/OC(=O)c2cccc(F)c2)cc1	x	x	16%	14%	3µM*	u
CN(C)CCNC(=O)c1ccc2nc(Cc3ccccc3)oc2c1	x	x	x	x	-6%	x
COc1cccc(NC(=O)c2sc3nc4n(c(=O)c3c2C)CCC4)c1	x	x	4µM*	u	19µM*!	u
CSc1ncccc1C(=O)Nc1ccc2nc(C)sc2c1	x	x	1%	23%	17µM*	12%
Cc1ccc2scc(N3CCCC(C)C3)c(=O)c2c1 (stereo unspecified)	x	x	x	x	0.76µM*	x
COc1cc(SC)ccc1C(=O)Nc1ncc(C)s1	-2%	1.3µM*	0.45µM*	u	0.13µM*	u
COc1ccccc1OCCSc1nnnn1-c1ccc(C)cc1	3%	u	-5%	15%	17µM*	u
Fc1ccc(Cc2nnc(-c3cccs3)o2)cc1	1%	u	u	21%	u	15%
CC(=O)Nc1ccc(-c2csc(Nc3ccc(Cl)cn3)n2)cc1	-7%	-42%	-4%	-3%	-20%	-4%
Cn1c(C(=O)N2CCC(C(=O)NCc3ccccc3)CC2)cc2sccc21	x	x	-9%	-3%	0%	-1%
Cc1cc(/C=C2/C(=N)N3C(=NC2=O)SN=C3S(C)(=O)=O)c(C)n1-c1ccc(F)cc1	14%	u	14%	30%	1.5µM*	u
CCN1CCN(Cc2ccc(NC(=O)Nc3ccccc3)cc2)CC1	4%	-3%	1.4µM*	2.8µM*	6µM*	6.5µM*
COc1ccc(CCNC(=O)Cn2ncc3c(C)n(Cc4ccccc4F)c(C)c3c2=O)cc1OC	x	4%	x	x	-10%	x
CCc1ccccc1-n1c2c(cc(-c3nc(-c4ccc(Cl)cc4)cs3)c1=O)C(=O)CC(C)(C)C2	x	1%	x	x	-8%	x
O=C(NCc1ccccc1)c1ccc2c(c1)sc1nc(-c3ccc(F)cc3)cn12	x	x	x	x	1%	x
CCOC(=O)c1c(C)[nH]c(N=Nc2cc(C(=O)O)cc(C(=O)O)c2)c1C	x	x	8%	-2%	17µM*	2%

Screening data from PubChem BioAssay.
